Over roughly 33,000 sequences, “E-score (-0.5 to 0.5)” has its median near -0.041; the highest 2% begin near 0.37. The entries come from a sample that favours the highest values as a whole.
Target: T1, Ecm22 (UniProt Q05958)
T1 sequence: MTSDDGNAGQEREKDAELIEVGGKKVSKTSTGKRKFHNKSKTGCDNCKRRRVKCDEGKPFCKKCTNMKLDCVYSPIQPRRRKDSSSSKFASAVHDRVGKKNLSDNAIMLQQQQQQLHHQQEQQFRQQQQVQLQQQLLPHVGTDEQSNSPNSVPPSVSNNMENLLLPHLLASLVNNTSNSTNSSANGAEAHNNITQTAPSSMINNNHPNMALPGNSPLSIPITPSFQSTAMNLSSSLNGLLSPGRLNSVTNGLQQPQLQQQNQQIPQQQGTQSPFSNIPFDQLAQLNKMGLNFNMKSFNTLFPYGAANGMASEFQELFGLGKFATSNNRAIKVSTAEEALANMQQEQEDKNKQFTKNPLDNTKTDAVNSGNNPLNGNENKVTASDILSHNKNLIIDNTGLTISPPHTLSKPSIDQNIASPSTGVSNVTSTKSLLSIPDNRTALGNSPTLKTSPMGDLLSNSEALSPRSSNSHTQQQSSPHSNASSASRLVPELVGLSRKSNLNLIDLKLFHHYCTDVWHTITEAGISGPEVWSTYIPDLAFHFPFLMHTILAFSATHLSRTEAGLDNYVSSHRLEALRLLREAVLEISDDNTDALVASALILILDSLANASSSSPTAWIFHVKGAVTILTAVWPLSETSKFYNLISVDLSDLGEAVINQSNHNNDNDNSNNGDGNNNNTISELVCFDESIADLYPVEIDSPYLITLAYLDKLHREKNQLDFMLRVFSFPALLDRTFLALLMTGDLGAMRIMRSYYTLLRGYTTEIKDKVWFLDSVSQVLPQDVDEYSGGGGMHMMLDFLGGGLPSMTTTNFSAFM
Assay: PBM E-score (8-mer binding enrichment) (E-score (-0.5 to 0.5)); higher = stronger / more preferred TF binding
Details: protein concentration: 200 nM; construct: GST-full length
In short: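 Each ungapped eight-base word and its reverse complement, pooled, received an E-score from the Universal PBM Analysis Suite. Underlying scans, normalised with masliner, recorded fluorescent anti-GST bound to GST-tagged yeast transcription factors. These were applied at about 100-200 nM to universal all-10-mer Agilent arrays double-stranded by primer extension.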

Sequence	PBM E-score
ACTACGAC	0.329
ACAACTCC	-0.151
ACCGATAA	0.116
CCTATAGC	-0.248
ACCGTATA	0.459
ACGAGGGG	0.365
CGAACGCA	0.242
CGTACCAC	0.446
CGATCAGC	0.09
CTGAACGC	0.023
CCGCAACG	0.377
GGCGTATA	0.359
GTCGTAAA	0.473
AGCTCGTG	0.182
ACACATTA	0.031
TCGTAGCA	0.419
CCGAGGTC	0.11
AAACGGCC	0.29
ACTCTACG	0.265
CATGCTCA	-0.229
GTGAACGA	0.426
CCGTTAGA	0.0314
GCTCAGGA	-0.107
GGCGTTGA	-0.126
ATTCTTAC	-0.026
ATGACTTG	-0.136

Sequence	PBM E-score
AATACGAT	0.384
ACGTACGA	0.441
ACGAGGGA	0.41
GTACGAAA	0.467
TCACGAGA	0.0348
CTGAACGA	0.456
ACGTAGCA	0.0433
CCAGTTGC	-0.196
ACAACCGC	0.111
AGTATACA	0.0981
ACGAGGGC	0.374
CGTTTGGC	0.394
AACGACGC	0.448
ATTGTACA	-0.0596
ATGCAGAC	-0.0112
CAACGATA	0.263
GACTCGAC	0.0219
AAATCGTC	0.127
CCTAGCCC	-0.222
ATCGTATG	0.438
TAAACAAA	0.114
CTCCCTCA	-0.162
AGTCGTCG	0.01
CGTCGTGA	0.117
AAGCGTGT	-0.18
AGACGAGG	0.202

Sequence	PBM E-score
CCAGAGAA	0.0432
AAAAAGGG	-0.092
CTCGACCA	-0.0786
CTAACCGC	0.0805
AATCTTTA	-0.0885
CCGGTACC	-0.103
CCGTTCCC	0.464
AGCTCAGG	-0.211
AATAAACA	0.0258
ATAAACGG	0.408
ATCGTTCA	0.402
CTACTCTA	-0.204
ATAGTGAT	0.176
CATGCGGG	-0.05
CAGGTACC	-0.126
AGCCCAGG	-0.341
CCCTGACC	-0.0114
ATCGTAAG	0.308
CCGAGGTA	0.176
CCGCTTAA	0.291
CGAGCACA	0.225
AAATCTGA	-0.168
CCCTCAAC	-0.248
CGTAAATC	0.349
CGTCGTGC	0.177
AGGAACCG	0.0955

Sequence	PBM E-score
AAGTTTTC	0.0919
CCGGACCA	0.0404
CTGGGAAC	0.132
GTGTATAA	-0.026
AACGAAAA	0.364
ACGTTCCC	0.269
TCACTCGA	0.163
AACGTATT	0.229
TCTAGGAA	-0.0513
ATCCCAGC	-0.0508
AGTTCCTC	-0.117
ACCGTAAC	0.231
CCCTCGGA	0.211
GACGAGAC	0.029
CAGAACGC	-0.0854
CGCTACGA	0.456
GGCGTTTA	0.166
AAGTACGC	0.0885
ACGAGTAG	0.38
ATACGAGG	0.488
GCGAGGAC	0.0393
TGGCGTAA	0.0429
CCCCAGCA	-0.237
GGCGTACA	0.16
ACTCGTAC	0.484
ACGACGTA	0.414

Sequence	PBM E-score
CGCGATAG	0.135
CACAATTC	-0.0282
AAGAGCTG	-0.264
CATACCGC	-0.0365
CGTACATC	0.353
CCGTACCA	0.423
CACGAAAC	0.147
GCTTTTGA	-0.115
GGCTCGAA	0.0317
AATTCTAT	-0.104
ATCTCCTC	-0.0702
GCCCAACC	0.0862
GAAGTCCC	-0.172
ATGATACC	0.146
ATTCCGTA	0.284
AGATACGA	0.47
CCCTGATA	-0.194
CGACCGCC	0.137
GGTCGTTA	0.339
CTCGTTCA	0.47
CCCGAGCG	0.173
GAACTTGC	-0.0845
AACGATGC	0.348
ACCGTAAG	0.212
GCGAAGCA	0.0616
ATTTACGG	0.31

Sequence	PBM E-score
CGTACCGA	0.447
CATTCCTC	0.0616
AGTGTCCG	0.0467
CAGATATC	-0.0887
GTACGATA	0.456
CGCAGAAG	0.00639
AACGGCCT	0.225
CACGTATG	0.0729
AACGAGAT	0.438
GAGAACCA	-0.098
CCCGTTCC	0.447
TGGACCCA	-0.131
ACCGAGCC	0.245
GGACCTCA	-0.206
CCGTCTTC	-0.175
AGCGTATC	0.0945
CGTTTCGA	0.202
ACTGGAAA	-0.0956
CAGGAACC	-0.171
TCGTTCCA	0.475
AATTCGTG	-0.036
GGCTACGA	0.424
ATTCTGGG	-0.192
GCGTAGAA	-0.0103
GCAGCGCA	-0.0703
AACGATCC	0.307

Sequence	PBM E-score
AAACTGTC	-0.0481
GCATTTAC	-0.0379
CTAGACAG	-0.189
ATAACGGC	0.146
ATCTGTAG	-0.116
CGTACGAG	0.473
ATTATACG	0.476
GCTACGAC	0.426
CATCGTAA	0.381
GGACGAGA	0.0358
AGCGTATA	0.366
CTGTATAC	0.207
CTGTTGCC	-0.265
GGTACCGA	0.103
ATGAGAGA	-0.0934
AGAGGCGA	-0.00468
CTTTTATC	-0.0345
CACCCGCG	-0.0941
GGTTAAAC	0.116
ATCCGTTA	0.177

From the supplement of paper PMC3334620
